According to the supplement of paper PMC10849652:
The full data set covers some 8,800 targets. This sample favours those with a hit. About 0.5% of all pairs of compound and target were hits.

Assays:
Experiment in all cases: log2 fold change, soluble protein after heating vs DMSO (PISA); higher = thermal stabilisation; K562 lysate, 10 uM; active = over 0.2 and 3.5 SD of the protein, either way, in both replicates (recomputed)
[1] = compound: C1=CC=C(C=C1)[C@H](COC2=CC3=C(C=C2)NC(=O)N3)NC(=O)C4=CC=CN(C4=O)CC5=CC(=C(C=C5)F)F
How it was run: (§1)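 K562 pellets were dounce-homogenised in PBS pH 7.4 containing 1 mM MgCl2, and the crude extract, at 1 mg/mL protein, was exposed to 10 μM compound for 30 min. Aliquots were heated for 3 min across 48°C-58°C, pooled, brought to 0.5% NP-40 at 4°C and spun at 21,000xg for 90 min, with the supernatant taken as soluble protein. TMTpro 16plex LC-MS/MS with equalised channel sums quantified that protein. Values are log-two fold changes in thermal stability relative to solvent controls, taken from duplicates.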

[2] = compound: CC1=C(SC2=C1C(=N[C@H](C3=NN=C(N32)C)CC(=O)N)C4=CC=C(C=C4)Cl)C
How it was run: as §1

[3] = compound: CC1=C2C(=CC=C1)N=C(N(C2=O)C3=CC=CC=C3C)CN4C=NC5=C(N=CN=C54)N
How it was run: as §1

[4] = compound: Cc1sc2c(c1C)C(c1ccc(Cl)cc1)=N[C@@H](CC(=O)OC(C)(C)C)c1nnc(C)n1-2
How it was run: as §1

[5] = compound: c1ccc([C@@H]2C[C@H]2NC2CCNCC2)cc1
How it was run: as §1

Measured: log2 fold change

ALDH1A1 (UniProt P00352)
Chain of UniProt P00352 (P00352 whole entry, looked up): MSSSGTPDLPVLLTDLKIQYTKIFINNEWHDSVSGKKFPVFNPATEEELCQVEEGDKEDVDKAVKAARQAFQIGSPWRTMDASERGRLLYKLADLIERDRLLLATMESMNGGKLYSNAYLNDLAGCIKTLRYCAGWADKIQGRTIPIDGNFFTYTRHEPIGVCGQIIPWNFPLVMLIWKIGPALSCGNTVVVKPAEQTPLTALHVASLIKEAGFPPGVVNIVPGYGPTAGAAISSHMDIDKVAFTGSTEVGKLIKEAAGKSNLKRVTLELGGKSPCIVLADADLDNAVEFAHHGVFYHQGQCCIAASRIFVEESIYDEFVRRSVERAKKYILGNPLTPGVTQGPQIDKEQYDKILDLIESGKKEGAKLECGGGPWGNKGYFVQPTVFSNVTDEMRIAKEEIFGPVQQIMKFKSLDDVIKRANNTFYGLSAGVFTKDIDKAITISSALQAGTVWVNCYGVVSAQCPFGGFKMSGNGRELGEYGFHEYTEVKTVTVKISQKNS
inactive: [1] -0.032 | [2] 0.006 | [3] -0.028 | [4] -0.011 | [5] 0.045

ANXA13 isoform 2 (UniProt P27216)
inactive: [1] 0.058 | [2] -0.041 | [3] -0.048 | [4] 0.17 | [5] 0.011

ANKRD10 (UniProt Q9NXR5)
Chain of UniProt Q9NXR5 (Q9NXR5 whole entry, looked up): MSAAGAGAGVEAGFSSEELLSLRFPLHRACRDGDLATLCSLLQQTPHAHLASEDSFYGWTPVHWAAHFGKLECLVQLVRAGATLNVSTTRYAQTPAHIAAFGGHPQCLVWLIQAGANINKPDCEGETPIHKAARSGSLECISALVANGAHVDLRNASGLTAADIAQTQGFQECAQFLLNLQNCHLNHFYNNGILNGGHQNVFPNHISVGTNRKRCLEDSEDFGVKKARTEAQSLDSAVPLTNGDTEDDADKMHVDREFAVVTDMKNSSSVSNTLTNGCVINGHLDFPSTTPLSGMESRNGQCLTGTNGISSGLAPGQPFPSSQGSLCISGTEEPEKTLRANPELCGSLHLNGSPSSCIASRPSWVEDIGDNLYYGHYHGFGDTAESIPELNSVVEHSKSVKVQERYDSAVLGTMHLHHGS
inactive: [1] -0.131 | [2] -0.027 | [3] 0.025 | [4] 0.06 | [5] -0.019

ARMC6 (UniProt Q6NXE6)
Chain of UniProt Q6NXE6 (Q6NXE6 whole entry, looked up): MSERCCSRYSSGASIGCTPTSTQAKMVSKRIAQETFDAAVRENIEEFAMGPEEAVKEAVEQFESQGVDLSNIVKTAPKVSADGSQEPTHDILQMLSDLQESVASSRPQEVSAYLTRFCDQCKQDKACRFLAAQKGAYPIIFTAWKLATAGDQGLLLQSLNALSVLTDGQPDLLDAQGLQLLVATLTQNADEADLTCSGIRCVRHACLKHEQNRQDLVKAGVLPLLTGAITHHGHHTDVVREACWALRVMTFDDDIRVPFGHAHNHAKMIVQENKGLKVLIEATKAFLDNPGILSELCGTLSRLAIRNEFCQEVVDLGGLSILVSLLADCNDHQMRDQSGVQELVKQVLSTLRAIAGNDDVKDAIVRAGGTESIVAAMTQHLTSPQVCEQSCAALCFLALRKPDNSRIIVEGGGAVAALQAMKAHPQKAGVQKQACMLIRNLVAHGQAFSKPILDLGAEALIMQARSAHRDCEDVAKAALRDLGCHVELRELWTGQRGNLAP
inactive: [1] -0.046 | [2] -0.012 | [3] -0.017 | [4] 0.003 | [5] 0.043

ACADS (UniProt P16219)
Chain of UniProt P16219 (P16219 whole entry, looked up): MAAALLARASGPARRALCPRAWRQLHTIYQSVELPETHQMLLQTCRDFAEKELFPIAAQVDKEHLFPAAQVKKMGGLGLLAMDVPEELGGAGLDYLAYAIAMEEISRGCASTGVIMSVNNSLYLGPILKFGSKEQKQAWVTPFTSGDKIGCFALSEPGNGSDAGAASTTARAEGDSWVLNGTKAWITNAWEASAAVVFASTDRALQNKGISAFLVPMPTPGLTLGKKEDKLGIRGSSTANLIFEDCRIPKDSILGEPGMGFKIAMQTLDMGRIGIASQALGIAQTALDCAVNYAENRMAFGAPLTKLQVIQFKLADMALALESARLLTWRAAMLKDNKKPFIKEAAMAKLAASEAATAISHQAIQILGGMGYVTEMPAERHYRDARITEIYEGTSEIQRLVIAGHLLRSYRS
inactive: [1] -0.015 | [2] 0.069 | [3] 0.054 | [4] 0.013 | [5] 0.003

AKAP11 (UniProt Q9UKA4)
Chain of UniProt Q9UKA4 (Q9UKA4 whole entry, looked up): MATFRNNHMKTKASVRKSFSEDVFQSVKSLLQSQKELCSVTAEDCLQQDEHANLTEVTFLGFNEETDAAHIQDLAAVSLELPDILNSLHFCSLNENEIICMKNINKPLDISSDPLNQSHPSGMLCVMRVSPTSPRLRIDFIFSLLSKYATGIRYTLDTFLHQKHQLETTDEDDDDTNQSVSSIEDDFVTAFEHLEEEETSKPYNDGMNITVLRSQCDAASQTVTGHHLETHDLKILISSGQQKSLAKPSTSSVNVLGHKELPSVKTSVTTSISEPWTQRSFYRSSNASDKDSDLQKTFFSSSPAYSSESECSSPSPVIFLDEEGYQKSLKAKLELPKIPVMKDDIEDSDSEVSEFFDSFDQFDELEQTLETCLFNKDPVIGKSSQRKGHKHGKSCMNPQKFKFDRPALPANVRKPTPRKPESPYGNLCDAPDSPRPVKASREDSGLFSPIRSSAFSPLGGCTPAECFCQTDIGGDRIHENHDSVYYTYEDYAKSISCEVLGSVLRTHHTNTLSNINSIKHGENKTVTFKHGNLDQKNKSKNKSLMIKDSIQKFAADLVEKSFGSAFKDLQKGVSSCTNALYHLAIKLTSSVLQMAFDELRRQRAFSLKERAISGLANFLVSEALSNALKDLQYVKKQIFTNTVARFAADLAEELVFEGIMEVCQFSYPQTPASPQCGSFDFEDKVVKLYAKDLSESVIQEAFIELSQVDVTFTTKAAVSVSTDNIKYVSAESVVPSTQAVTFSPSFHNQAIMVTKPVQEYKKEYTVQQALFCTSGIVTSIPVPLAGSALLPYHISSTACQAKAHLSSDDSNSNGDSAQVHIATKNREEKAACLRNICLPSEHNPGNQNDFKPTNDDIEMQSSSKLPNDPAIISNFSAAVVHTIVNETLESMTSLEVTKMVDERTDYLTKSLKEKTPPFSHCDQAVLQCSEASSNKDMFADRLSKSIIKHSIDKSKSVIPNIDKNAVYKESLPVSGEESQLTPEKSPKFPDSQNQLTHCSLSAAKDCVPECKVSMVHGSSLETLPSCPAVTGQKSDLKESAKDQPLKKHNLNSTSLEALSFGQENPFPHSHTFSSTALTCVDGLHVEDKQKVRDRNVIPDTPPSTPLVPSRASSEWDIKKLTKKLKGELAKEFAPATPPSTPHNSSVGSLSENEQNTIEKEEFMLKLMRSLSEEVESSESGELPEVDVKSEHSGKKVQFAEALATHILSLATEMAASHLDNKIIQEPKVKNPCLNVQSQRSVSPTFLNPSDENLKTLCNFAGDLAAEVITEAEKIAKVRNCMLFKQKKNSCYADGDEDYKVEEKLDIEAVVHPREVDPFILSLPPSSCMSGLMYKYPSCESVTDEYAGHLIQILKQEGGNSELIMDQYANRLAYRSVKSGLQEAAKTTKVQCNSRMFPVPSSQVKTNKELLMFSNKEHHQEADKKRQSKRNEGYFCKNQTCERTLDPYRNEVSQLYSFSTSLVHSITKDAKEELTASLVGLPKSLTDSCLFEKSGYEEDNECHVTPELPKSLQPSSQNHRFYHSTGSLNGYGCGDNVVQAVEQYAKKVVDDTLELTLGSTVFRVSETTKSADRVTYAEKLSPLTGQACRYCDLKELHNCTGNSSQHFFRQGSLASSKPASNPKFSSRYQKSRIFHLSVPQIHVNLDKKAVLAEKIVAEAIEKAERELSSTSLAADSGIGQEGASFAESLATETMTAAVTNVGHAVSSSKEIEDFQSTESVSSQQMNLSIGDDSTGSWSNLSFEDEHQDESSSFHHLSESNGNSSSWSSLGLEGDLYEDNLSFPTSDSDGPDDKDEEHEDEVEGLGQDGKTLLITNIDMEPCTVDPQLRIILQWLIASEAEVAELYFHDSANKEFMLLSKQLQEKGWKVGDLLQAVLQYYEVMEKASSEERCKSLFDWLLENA
inactive: [1] 0.025 | [2] -0.008 | [3] 0.059 | [4] -0.041 | [5] -0.012

AKR1C2 (UniProt P52895)
inactive: [1] -0.012 | [2] 0.047 | [3] 0.047 | [4] -0.184 | [5] -0.107

ABCF3 (UniProt Q9NUQ8)
Chain of UniProt Q9NUQ8 (Q9NUQ8 whole entry, looked up): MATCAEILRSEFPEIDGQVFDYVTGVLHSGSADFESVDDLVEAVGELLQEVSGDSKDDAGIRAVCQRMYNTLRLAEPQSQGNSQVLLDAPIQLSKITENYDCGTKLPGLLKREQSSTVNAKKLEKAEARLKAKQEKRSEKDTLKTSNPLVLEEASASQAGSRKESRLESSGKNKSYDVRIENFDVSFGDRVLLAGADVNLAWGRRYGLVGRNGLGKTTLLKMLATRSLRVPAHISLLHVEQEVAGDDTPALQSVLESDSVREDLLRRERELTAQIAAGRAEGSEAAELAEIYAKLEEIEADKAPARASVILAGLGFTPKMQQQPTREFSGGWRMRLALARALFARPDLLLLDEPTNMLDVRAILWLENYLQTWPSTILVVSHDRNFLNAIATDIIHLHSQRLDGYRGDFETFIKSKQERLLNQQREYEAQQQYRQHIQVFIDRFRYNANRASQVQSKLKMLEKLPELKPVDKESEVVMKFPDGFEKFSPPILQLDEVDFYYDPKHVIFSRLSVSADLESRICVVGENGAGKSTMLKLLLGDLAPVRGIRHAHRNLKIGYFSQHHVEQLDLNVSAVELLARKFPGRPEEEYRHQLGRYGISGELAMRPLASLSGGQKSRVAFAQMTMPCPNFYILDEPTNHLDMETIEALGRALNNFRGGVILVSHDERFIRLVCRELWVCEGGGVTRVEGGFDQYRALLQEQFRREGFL
inactive: [1] 0.002 | [2] -0.016 | [3] 0.031 | [4] 0.013 | [5] 0.06

ABHD12 isoform 2 (UniProt Q8N2K0)
Chain of UniProt Q8N2K0 (Q8N2K0 whole entry, looked up): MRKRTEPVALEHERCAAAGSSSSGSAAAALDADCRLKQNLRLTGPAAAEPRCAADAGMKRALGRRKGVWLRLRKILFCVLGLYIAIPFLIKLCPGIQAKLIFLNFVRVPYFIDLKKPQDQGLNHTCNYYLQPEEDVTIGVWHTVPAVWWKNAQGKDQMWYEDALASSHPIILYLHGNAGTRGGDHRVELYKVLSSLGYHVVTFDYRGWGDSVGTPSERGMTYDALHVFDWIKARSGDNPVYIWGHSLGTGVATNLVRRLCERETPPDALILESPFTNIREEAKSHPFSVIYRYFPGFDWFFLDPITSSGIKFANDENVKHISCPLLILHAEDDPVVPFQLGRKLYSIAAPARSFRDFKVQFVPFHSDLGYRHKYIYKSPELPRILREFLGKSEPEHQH
inactive: [1] 0.008 | [2] 0.042 | [3] 0.003 | [4] 0.031 | [5] 0.042
